Screening results: PubChem BioAssay, National Center for Advancing Translational Sciences (NCATS)
JMJD2A Tudor: qHTS Assay for Inhibitors of JMJD2A-Tudor Domain; hit rate 4.4% among 390,000; AlphaScreen JMJD2A-Tudor / H3K4me3 peptide binding; Lysine-specific demethylase 4A (Homo sapiens), O75164; AID 504339, 2011; Potency, µM (series often up to 114 µM), inactives show at the top dose activity change, negative = inhibition, actives largely listed as inhibitors; also: % is scaled to controls: 0 for no effect and ±100 for the full control effect; nearly all actives have a fitted effect of over 50% in size
HP1b chromo inh: HTS for Inhibitors of HP1-beta Chromodomain Interactions with Methylated Histone Tails. Chromobox protein homolog 1 (Homo sapiens), P83916. AlphaScreen HP1-beta / biotin-H3K9me3 peptide binding. Potency, µM (titrated, usually from 114 µM), inactives show at the top dose activity change, negative = inhibition, hits mostly inhibitors. hit rate 0.56% among 390,000; also: nearly all actives have a fitted effect of over 70% in size
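HP1-beta protein (50 nM final) preincubated 30 min at room temperature with biotinylated H3(1-18)K9me3 peptide (50 nM) in PBS pH 7.4, 0.01% Tween-20, then compound added for 30 min. AlphaScreen streptavidin donor/nickel chelate acceptor beads (10 ug/mL final), 30 min dark, luminescence read.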
BAZ2B inh: qHTS Assay for Inhibitors of BAZ2B; Potency, µM (doses to about 114 µM), without a hit: at the top dose activity change, negative = inhibition, usual class: inhibitors; hit rate 4.4% among 360,000; Bromodomain adjacent to zinc finger domain protein 2B (Homo sapiens), Q9UIF8; AlphaScreen BAZ2B-H3K14Ac peptide displacement; also: % is scaled to controls: 0 for no effect and ±100 for the full control effect; nearly all actives have a fitted effect of over 60% in size
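Protein-peptide AlphaScreen: BAZ2B 50 nM, b-H3K14Ac 50 nM, 1x PBS pH 7.4 + 0.01% Tween-20. Preincubation 30 min RT; cpd 30 min RT (top 110 uM); beads 20 min RT, light-protected.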
Sfp PPTase inh: qHTS Assay for Inhibitors of Bacillus subtilis Sfp phosphopantetheinyl transferase (PPTase) | Potency, µM, for inactives: largest response in the series, negative = inhibition, actives largely listed as inhibitors | Biochemical Sfp PPTase activity, qHTS | 4'-phosphopantetheinyl transferase ffp (Bacillus subtilis), Q9F4F7 | hit rate 3.5% among 310,000 | AID 1490, 2009;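 also: the enzyme is Sfp with the accession as filed and its product quenches rhodamine fluorescence; 0% = enzyme reaction without inhibitor and -100% = no enzyme wells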
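Reaction rates are the 30-min fluorescence difference (ex 525, em 598 nm) in wells containing 15 nM Sfp, 5 uM rhodamine-CoA and 12.5 uM BHQ-2-YbbR at pH 7.6 with 10 mM MgCl2.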
G9a inh: qHTS Assay for Inhibitors of Histone Lysine Methyltransferase G9a. Histone-lysine N-methyltransferase EHMT2 (Homo sapiens), Q96KQ7. G9a H3K9 monomethylation, AlphaScreen, 2 h. Potency, µM (highest dose often 102 µM), for the others: at the highest dose activity, negative = inhibition, actives largely listed as inhibitors. hit rate 8.8% among 350,000. AID 504332, 2011; also: % is scaled to controls: 0 for no effect and ±100 for the full control effect; nearly all actives have a fitted effect of over 75% in size
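Step 1: enzyme (final 20 nM) with compound, 15 min RT. Step 2: substrate peptide 500 nM and SAM 20 uM, 2 h RT. Step 3: anti-H3K9me1 antibody and AlphaScreen beads, 10 min, then plate read.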
* hit, by the source's call; ? = inconclusive; / = not tested or not shown; [ ] = dose if it differs, or a comment. Most compounds without a hit are left out; they make up all but 12% or so of the library. Calls follow the shape of the dose curve; as a rule, active = well fitted curve in the direction sought with a large enough effect; inconclusive = small, poorly fitted or top-dose-only effect, or another doubt; inactive = no such curve, though single readings can be large; an effect the other way counts as inactive or inconclusive. Potency is read from the fitted curve at half-maximal effect.

SMILES	JMJD2A Tudor	HP1b chromo inh	BAZ2B inh	Sfp PPTase inh	G9a inh
O=C(Nc1nnc(Cc2ccccc2)s1)c1cccnc1	7%	30%	-3%	6%	4%[0.501 µM]
O=C(O)c1ccc(CSc2nc(-c3ccccc3)cc(C(F)(F)F)n2)cc1	-14%	32%	-2%	-4%	-4%
CCc1nn(CC(=O)NCCN(CC(C)C)CC(C)C)c(=O)c2cc3sc(C)cc3n12	-12%	27%	-2%	/	6%[59 µM]
Cc1cc(C)c(OCCOCCN2CCN(C)CC2)c(Cl)c1	1.6µM*	?	32µM*	-30%	3.5µM*
CN(C)c1ccc(/C=C(\NC(=O)c2ccccc2)C(=O)NCc2ccncc2)cc1	-31%	-7%	-22%	5%	28µM*
CCNc1nc(NCC)n2c(SCC(=O)Nc3ccc(F)cc3)nnc2n1	-18%	10%	?	/	?
CCCCCCCCNC(=O)/C(C#N)=C/c1ccccc1[N+](=O)[O-]	?	-25%	-2%	-2%	40µM*
CCOc1cc(N2CCOCC2)c(OCC)cc1NC(=O)COc1cccc(CC)c1	?	-2%	?	/	?
N#CC(C(=O)c1ccco1)c1ccccn1 (centres undefined)	-24%	17%	4%	19%	35µM*
COc1ccc(NC2CCCN(C(=O)CCc3cccc(Cl)c3)C2)cc1 (centres undefined)	?	?	35µM*	-7%	?
CCc1cc(-c2n[nH]c(=S)n2-c2ccccc2C)cs1	35µM*	1%	-7%	15%	1.8µM*
FC(F)(F)C(F)(F)C(F)(F)C(F)(F)C(F)(F)C(F)(F)F	/	/	/	14%	10%[12.7 µM]
COc1ccc(N2C(=S)NC(C)(C)CC2(C)c2ccc(OC(C)=O)cc2OC(C)=O)cc1 (centres undefined)	-21%	11%	?	9%	79µM*
Cc1ccccc1-c1nsc(SCC(=O)NCc2ccc3c(c2)OCO3)n1	-17%	-7%	-3%	-21%	35µM*
CCOc1ccc(OCCC(=O)OCC(=O)Nc2cc(OCC)c(N3CCOCC3)cc2OCC)cc1	?	?	?	/	35µM*
COC(=O)c1cc2sc(Cl)cc2n1Cc1nc(-c2ccccc2F)oc1C	-1%	24%	1%	/	-20%[59 µM]
CC(C)(C)C(=O)N1CCN(c2ccc([N+](=O)[O-])cc2-n2cccc2)CC1	-28%	-36%	?	1%	-40%
COC(=O)CC1=NN(c2ccccc2)C(=O)/C1=C\c1ccc(OC)cc1	-30%	-10%	?	8%	20µM*
